Shown are actives, neighbours in structure and some others; about 3.3% of the full set was active somewhere.
Wnt bcat act: activates Wnt/beta-catenin signaling in a reporter cell assay | activation, % at 9.35 µM | AID 743398 | 300,000 compounds, 1.2% hits | activator, plate reader; in the data active means activation above about 30%, passing the limit was not always enough;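 further: 0% = neutral control wells and 100% = positive control wells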
C2C12 statin: protects C2C12 myotubes from simvastatin toxicity; ATP luminescence, 48 h; scaled: DMSO 0, geranylgeraniol control 100; rescue of ATP level, % at 7.49 µM; 330,000 compounds, 0.78% hits;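 active means mean ATP rescue above about 67%, or every replicate alone reaching that limit, limit read from the data, passing the limit was not always enough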;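 further: myotubes were challenged with 10 µM simvastatin during compound exposure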
MITF act: MITF TRPM1 promoter activation in melanoma cells; SK-MEL-5 TRPM1-promoter luciferase, 24 h; % of positive control, neutral wells = 0; 300,000 compounds, 0.75% hits; activation, % at 12.5 µM;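 active means mean activation of at least 80% with every replicate also reaching 80%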;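 further: 0% = neutral control wells and 100% = parthenolide positive control wells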
FXN GAA850 act: activators of GAA850 frataxin (FXN) promoter; HEK293 lucGAA850 FXN promoter luciferase reporter, 24 h; percent of 10 µM SAHA response; activation, % at 6 µM; 360,000 compounds, 0.56% hits;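 active means activation above the average of all compounds screened plus 3 SD, cutoff fixed separately per campaign, cut at about 7.5% in these data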;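 further: 0% = DMSO wells and 100% = 10 µM SAHA wells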
esBAF inh: blocks esBAF chromatin remodeling in mouse ES cells; reporter increase, % at 12.5 µM; 350,000 compounds, 2% hits; Bmi1-luciferase knock-in reporter, 24 h; 100% = twice the neutral-well signal; AID 602393; in the data active means activation above about 40%;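 further: 0% = median of the plate's neutral control wells and 100% = double that signal; a rise in the Bmi1 reporter signal indicates esBAF inhibition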
The depositor's hits bear a star; ? = inconclusive; / = no result given.

SMILES	Wnt bcat act	C2C12 statin	MITF act	FXN GAA850 act	esBAF inh
Cc1nnc(NC(=O)c2ccc(N3CCCC3=O)cc2)s1	25	-17	85*	3	?
COc1ccccc1NC(=O)N[C@@H]1CC[C@@H](CC(=O)N2CCC(Cc3ccccc3)CC2)O[C@@H]1CO	/	-3	/	/	3
COc1ccccc1-c1ccc([C@@H]2[C@@H](CO)N3CCCCN(S(=O)(=O)c4cn(C)cn4)C[C@@H]23)cc1	/	2	/	/	3
COCC(=O)Nc1ccc2c(c1)C(=O)N(C)C[C@H](OC)[C@H](C)CN(C(=O)NC(C)C)[C@@H](C)CO2	/	-4	/	/	-2
C[C@@H]1CCCCO[C@@H](CN(C)S(=O)(=O)c2cccs2)[C@H](C)CN([C@@H](C)CO)C(=O)c2cc(NC(=O)Nc3ccccc3)ccc2O1	/	/	/	/	-3
COC(=O)C[C@@H]1CC[C@@H]2[C@H](COC[C@@H](O)CN2C(=O)Nc2ccccc2OC)O1	/	-3	/	/	-3
Cc1c(Cl)cccc1N1C(=O)CC(N(O)c2ccccc2)C1=O (configuration not stated)	/	12	/	-2	60*
COc1ccc(-c2oc(=O)c3cc(OC)c(OC)cc3c2-c2ccc3c(c2)OCO3)cc1	9	-5	10	3	18
CN1/C(=C\C=C2/C(=O)Oc3ccccc3C2=O)C(C)(C)c2ccccc21	52*	/	/	/	/
Cc1ccc(C(=O)NC2=NCCS2)cc1	50*	/	/	/	/
O=C(C[C@@H]1C[C@@H]2c3cc(NC(=O)c4ccc5c(c4)OCO5)ccc3O[C@@H]2[C@@H](CO)O1)NCCc1ccccc1	/	-1	/	/	-5
Nc1nnc(SCC(=O)c2cccc([N+](=O)[O-])c2)s1	-1	/	7	0	/
CN1CCN(c2ccc(NC(=S)NC(=O)/C=C/c3ccco3)cc2)CC1	0	0	43	3	45*
CNc1nc2c(N)ncnc2n1[C@H]1O[C@@H](CO)[C@H](O)[C@@H]1O	5	-1	/	6	-3
Cc1nn2cc(-c3cccc(Cl)c3)cnc2c1Cl	-1	-72	25	2	79*
O=C(NCC1CCCN1S(=O)(=O)c1cccs1)C(=O)Nc1ccccc1Cl (configuration not stated)	4	14	29	0	51*
O=C(COC(=O)C12CC3CC(CC(O)(C3)C1)C2)Nc1ccccc1OC(F)F	-4	-3	/	-2	-3
Cc1occc1C(=O)N/N=C/c1cccc2ccccc12	18	12	97*	4	69*
CC(=O)Nc1ccc(OC/C=C(\C)Cl)cc1	/	-4	29	3	55*
C[C@H](CO)N1C[C@H](C)[C@@H](CN(C)S(=O)(=O)c2ccc(F)cc2)Oc2ccc(NC(=O)c3ccncc3)cc2CC1=O	/	-31	/	/	-5
O=[N+]([O-])c1ccccc1/C=N/N1CCN(c2ccccn2)CC1	15	-3	/	3	60*
Cc1cccc(NS(=O)(=O)Cc2ccccc2)n1	-1	-6	1	1	4
Cc1ccccc1-c1ccc2c(c1)O[C@H](CN(C)C(=O)C1CC1)[C@H](C)CN([C@H](C)CO)S2(=O)=O	/	-8	/	/	-1
CC(=O)Nc1ccc(NC(=O)/C(Cl)=C/c2ccccc2)cc1	-1	-9	111*	4	53*
COc1ccc(-c2nn(-c3ccccc3)cc2N)cc1	59*	/	50	2	/
SMILES	Wnt bcat act	C2C12 statin	MITF act	FXN GAA850 act	esBAF inh
Cc1oc(C(=O)O)cc1COc1ccc2c3c(c(=O)oc2c1C)CCC3	-7	9	/	6	1
Cn1cnnc1SCC(=O)Nc1ccc2nc(SCc3ccccc3)sc2c1	16	/	70	1	69*
Cc1noc(C)c1S(=O)(=O)Nc1ccc2c(c1)C(=O)N([C@@H](C)CO)C[C@H](C)[C@@H](CN(C)C(=O)Cc1ccccc1)OCCCC[C@H](C)O2	/	20	/	/	6
O=[N+]([O-])c1cccc(-c2nnc(-c3ccccc3)o2)c1	46*	/	51	4	/
Cc1ccc(NC(=O)c2cc3ccccc3oc2=N)cc1	12	-11	-21	3	-81
O=C(C[C@@H]1C=C[C@@H](NS(=O)(=O)c2ccccc2)[C@@H](CO)O1)NCc1ccncn1	/	1	/	/	-3
Cc1nc(C)c(-c2csc(Nc3ncccc3C)n2)s1	15	-9	36	6	55*
O=C(O)C[C@@H]1CC[C@@H](NC(=O)c2ccccc2F)[C@@H](CO)O1	/	-2	/	/	-2
CC(=O)Nc1ccc(Nc2nc(C)nc3c2oc2ccccc23)cc1	-1	-10	/	3	9
Cc1ccn2c(=O)nc(SCC(=O)c3ccccc3)nc2c1	28	1	75	2	42*
COc1ccc(SCC(=O)Nc2ccc(N3CCN(C)CC3)c(F)c2)cc1	-3	/	-14	-4	/
CCOC(=O)c1cccc(-c2c(-c3ccccc3)ncc3cc(OC)c(OC)cc23)c1	-1	16	97*	3	67*
COCc1cc(C)nc(N2CCN(c3ccccc3)CC2)c1C#N	/	-2	10	-4	-3
C[C@H](CO)N1C[C@H](C)[C@@H](CN(C)S(C)(=O)=O)Oc2ncc(C#CCN(C)C)cc2C1=O	/	-1	/	/	2
CN(C)c1ccc(NC(=O)c2ccc(N3CCOCC3)nc2)cc1	9	-9	32	2	51*
COc1cccc(Nc2nc3ccc(OC)cc3s2)c1	2	/	115*	3	/
COC(=O)c1ccc2c(c1)c(C#Cc1ccccc1)c(-c1ccccc1)n2C	-1	4	80	1	47*
CO[C@@H]1CN(C)C(=O)c2cc(NC(=O)C3CCCC3)ccc2OC[C@@H](C)N(CCC(F)(F)F)C[C@H]1C	/	-13	/	/	-3
Cc1ccc(-c2nc(C=Nc3ccccc3)c(O)o2)cc1	3	/	43	3	/
Cc1nn(-c2ccccc2)c(C)c1C(=O)OCC(=O)NC12CC3CC(CC(C3)C1)C2	0	-3	19	1	50*
Cc1nn(C)cc1NC(=O)C[C@@H]1CC[C@@H]2[C@@H](COc3ccc(NC(=O)C4CCC4)cc3C(=O)N2C)O1	/	-7	/	/	-5
C[C@@H]1CN([C@@H](C)CO)C(=O)Cc2cc(N(C)C)ccc2O[C@@H]1CN(C)S(=O)(=O)c1ccccc1	/	-33	/	/	-4
Cc1nc2ccccc2c(=O)n1/N=C/c1ccc(N(C)C)cc1	0	6	19	1	-2
O=c1oc(-c2cccs2)nc2sc3c(c12)CCC3	/	-3	9	0	46*
CN(C(=O)CSc1nnc(-c2ccco2)o1)C1CCCCC1	/	-2	48	2	41*
SMILES	Wnt bcat act	C2C12 statin	MITF act	FXN GAA850 act	esBAF inh
O=C(C[C@H]1C[C@H]2c3cc(NC(=O)NC4CCCC4)ccc3O[C@H]2[C@@H](CO)O1)NC1CCCCC1	/	7	/	/	3
COc1cccc(-c2cn(CC[C@@H]3CC[C@H](NC(=O)CC4CC4)[C@@H](CO)O3)nn2)c1	/	8	/	/	-3
C[C@@H]1CCCCO[C@H](CN(C)C(=O)Nc2ccc3c(c2)OCO3)[C@H](C)CN([C@H](C)CO)C(=O)c2cc(NC(=O)NC3CCCCC3)ccc2O1	/	/	/	/	-4
CCOc1cccc(C(=O)Nc2cccc(-c3nnc(-c4ccccc4)o3)c2)c1	6	-81	27	1	43*
COc1ccc(-c2nnc(-c3ccccc3O)o2)cc1	44*	-3	56	5	4
O=C(Nc1cccc(-c2ccc(N3CCOCC3)nn2)c1)c1cccc(Cl)c1	35*	-48	/	2	71*
COc1ccccc1N1CCN(/N=C/c2cccc(Cl)c2)CC1	42*	-3	/	4	100*
